Source: PubChem BioAssay (National Center for Advancing Translational Sciences (NCATS))
Most compounds without a hit are left out; they make up all but 21% or so of the library.
Shiga toxin inh: inhibitors of Shiga toxin in Vero cells; hit rate 9.2% among 290,000; inhibition, % at 38.7 µM; Vero cells, Shiga toxin protein synthesis inhibition reporter; in the data active = inhibition mostly above about 28%, no sharp cut-off; inactive = mostly below about 43%
Pf growth 96h: P. falciparum growth inhibition at 96 hour, primary screen for plastid delayed-death inhibitors; P. falciparum luciferase reporter growth, 96 h; Potency, µM (titrated, usually from 28.7 µM), most hits filed as inhibitors; hit rate 6.9% among 320,000; AID 504834
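Compounds incubated with erythrocytes infected by luciferase-expressing P. falciparum (2% hematocrit, 0.05% parasitemia final) for 96 hours, 37 C in 5% CO2. Growth inhibition scored as decreased luciferase luminescence.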
CHX counter: counter-screen for Shiga toxin inhibitors: cycloheximide protein synthesis inhibition. cell reporter, cycloheximide protein synthesis inhibition counterscreen. max response, %. hit rate 12% among 300,000. AID 2314; in the data active = max response mostly above about 13%, no sharp cut-off; inactive = mostly below about 14%; note: read at 38.3 µM for the half of the compounds with a filed dose
Pf growth 48h: inhibits P. falciparum growth in the first generation, 48 h. P. falciparum luciferase growth in erythrocytes, 48 h. Potency, µM (top dose mostly 28.7 µM), actives largely listed as inhibitors. hit rate 5.9% among 310,000. AID 504832
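Erythrocytes infected with P. falciparum carrying an integrated firefly luciferase reporter (2% hematocrit, 0.1% parasitemia final) were exposed to compounds in RPMI 1640 with 0.5% Albumax at 37 C, 5% CO2. Growth inhibition was scored as reduced luminescence.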
HCV inhibitor: blocks hepatitis C virus; Huh7.5.1 HCVcc-Cre infection, luciferase reporter, 44 h; Potency, µM (top dose mostly 41.8 µM), hits mostly inhibitors; hit rate 3.4% among 340,000; AID 651820
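Cells seeded at 1,000/well and cultured 4 h, then compounds added followed by HCVcc-Cre virus (~0.5 moi). After 44 h further culture, luciferase substrate was added, plates held 15 min at room temperature, and luminescence read for 15 sec.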
HCMV antiviral: inhibitors of human cytomegalovirus | AID 1259415 | HFF cells, HCMV-luciferase reporter, 72 h; active compounds read low | hit rate 4.5% among 410,000 | activity change, negative = inhibition, % at 57.5 µM; in the data active = activity change below about -60%; inconclusive = no clear call, values can overlap the other calls; inactive = above about -39%
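Screen run at 2 compound doses on HFFs infected with reporter HCMV, MOI 1 PFU/cell. Luciferase activity from cell lysates at 72 h post infection gave inhibition relative to buffer-only and Salinomycin wells.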
Of the large screens only hits and unclear results are named; the others gave an inactive call; ! = repeats disagree. Unless noted, calls come from the whole dose curve; as a rule, active = well fitted inhibition curve with a large enough effect; inconclusive = small, poorly fitted or top-dose-only effect, or another doubt; inactive = no such curve, though single readings can be large or run the other way.

CNC(=O)c1ccc(CNC(=O)OCc2ccccc2)cc1	none
COc1ccc(NC(=O)CCCCn2c(=O)[nH]c3ccccc3c2=O)cc1	Pf growth 48h inconclusive
Cc1ccc(N(C(=O)c2csnn2)C(C(=O)NC2CCCCC2)c2ccncc2)cc1 (configuration not stated)	HCMV antiviral -64
Cc1ccc(NC(=O)c2sc3nc(C)nc(N4CCN(c5ccccn5)CC4)c3c2C)c(C)c1	Pf growth 48h inconclusive, HCMV antiviral inconclusive
CC(=O)c1cccc(CN2CCCC(C(=O)Nc3ccc(-c4ccco4)cc3)C2)c1 (configuration not stated)	Pf growth 48h 10µM, HCMV antiviral inconclusive
Cc1nc2ccccc2c(=O)n1-c1ccc(-c2ccccc2)cc1	Pf growth 96h inconclusive, Pf growth 48h inconclusive, HCV inhibitor inconclusive
Cn1c(=O)c(=O)n(C)c2cc(S(=O)(=O)CCC(=O)Nc3cccc(C(F)(F)F)c3)ccc21	Pf growth 96h 10µM
COP(=O)(OC)c1nc(-c2ccccc2)oc1NCc1ccccc1	Pf growth 96h inconclusive, Pf growth 48h inconclusive
CN1c2ccccc2Oc2c(c(=O)n(C)c(=O)n2C)C1c1cccc([N+](=O)[O-])c1 (configuration not stated)	Pf growth 96h inconclusive, HCV inhibitor 3.5µM
c1ccc2c(COn3nnc4ccccc43)cccc2c1	Shiga toxin inh 87, CHX counter 54 (no result: Pf growth 48h, HCV inhibitor)
COc1ccc(S(=O)(=O)N2CCOCC2)cc1NC(=O)CN1CCCc2ccccc21	HCV inhibitor inconclusive (no result: Shiga toxin inh, Pf growth 96h, CHX counter, Pf growth 48h)
N#CCCn1cc(C(=O)Nc2ccc([N+](=O)[O-])cc2)c(-c2ccc3c(c2)OCCO3)n1	Pf growth 96h inconclusive, Pf growth 48h inconclusive, HCMV antiviral -67
CCC(=O)Nc1ccc2c(c1)Cc1cc(NC(=O)CC)ccc1-2	none
O=C(N/N=C/c1cccs1)c1cc(-c2cccc3ccccc23)n[nH]1	CHX counter 47, HCV inhibitor inconclusive
COc1ccc(CN2CCCC(CO)(Cc3cccc(Cl)c3)C2)cc1OC (configuration not stated)	Pf growth 96h inconclusive, HCV inhibitor inconclusive
CC(C)c1ccc(S(=O)(=O)c2nnn3c2nc(NC2CCCC2)c2sccc23)cc1	none (no result: Shiga toxin inh, Pf growth 96h, CHX counter, Pf growth 48h, HCV inhibitor)
CC(C)(C)C(=O)Nc1ccc2nc(SCCOc3ccccc3Cl)sc2c1	none (no result: Shiga toxin inh, Pf growth 96h, CHX counter, Pf growth 48h, HCV inhibitor)
CCn1c(SCc2nc3ccccc3nc2C)nnc1-c1cccs1	Pf growth 48h 10µM
COc1cc(NC(=O)CSc2nc3nc(C)c(Cc4ccccc4)c(C)n3n2)cc(OC)c1OC	none (no result: Shiga toxin inh, Pf growth 96h, CHX counter, Pf growth 48h, HCV inhibitor)
Cc1ccc(-c2nn3c(C)nnc3c3ccccc23)cc1S(=O)(=O)NC(C)c1ccccc1 (configuration not stated)	Pf growth 96h 7.4µM, Pf growth 48h inconclusive, HCV inhibitor inconclusive
O=C(CCCCCn1c(=O)[nH]c2ccccc2c1=O)NCCc1ccccc1	none (no result: Shiga toxin inh, Pf growth 96h, CHX counter, Pf growth 48h, HCV inhibitor)
COc1ccccc1Nc1nc(N)nc(CSc2nccc(C)n2)n1	Pf growth 96h 0.93µM
O=C(N/N=C/c1cccs1)c1cc(-c2ccc3ccccc3c2)n[nH]1	Shiga toxin inh 54, Pf growth 96h inconclusive, CHX counter 39, Pf growth 48h inconclusive, HCV inhibitor inconclusive
COc1ccccc1NC(=S)NC1CCCCC1	Pf growth 96h 9.3µM, HCV inhibitor inconclusive
Cc1cccc(NC(=O)CSc2cccc3cccnc23)c1	Pf growth 96h inconclusive, CHX counter 13.7
COc1cc(C(=O)Nc2ccc3c(c2)ncn3C(C)(C)C)cc(OC)c1OC	Pf growth 96h inconclusive, Pf growth 48h inconclusive, HCV inhibitor 13µM
Cc1ccc(Cn2c(CN3CCC(C(=O)NCc4ccccc4C)CC3)cc3ccccc32)cc1	none (no result: Shiga toxin inh, Pf growth 96h, CHX counter, Pf growth 48h, HCV inhibitor)
Cc1ccc(C(C(=O)NC2CCCCC2)N(CC2CCCO2)C(=O)CCCC(=O)Nc2ccccn2)cc1 (configuration not stated)	Pf growth 96h inconclusive, Pf growth 48h inconclusive, HCMV antiviral -71
COc1ccc2nc(NC(=O)C3CCCO3)sc2c1 (configuration not stated)	Shiga toxin inh 101, Pf growth 96h inconclusive, CHX counter 65
CCCn1c(=N)n(CC(O)COc2cccc(C)c2)c2ccccc21 (configuration not stated)	Pf growth 48h 10µM, HCV inhibitor inconclusive
COc1cccc(OCc2cc(/C=N/NC(=O)c3ccn[nH]3)ccc2OC)c1	Shiga toxin inh 71, CHX counter 50
